ChEMBL document CHEMBL1157539, “Thousands of chemical starting points for antimalarial lead identification” (Nature, 2010)

Each compound was assayed on Plasmodium falciparum (assay: GSK_TCMDC: Inhibition of Plasmodium falciparum Dd2 in whole red blood cells, using parasite LDH activity as an index of growth. Test compounds present at 2uM).
Assay type: functional
Compound `Cc1ccc(-c2cc(C(=O)Nc3ccc(S(=O)(=O)N4CC(C)OC(C)C4)cc3)[nH]n2)c(O)c1` (centres undefined) has an Inhibition of 98%. `Cc1ccc(F)c(OCC2CCCN(c3ccc(C(=O)NC4CC4)cn3)C2)c1` (centres undefined) was tested, and the Inhibition was 94%. Compound `COC(=O)c1cccc(OCCNC2CCN(C[C@H](O)c3ccnc4ccc(OC)cc34)CC2)c1.O=C(O)C(=O)O` has an Inhibition of 96%. With `Cc1cc(NCc2ccc(F)cc2)nc2cc(O)ccc12` the Inhibition was 85%.

These compounds were tested on HepG2 (assay: GSK_TCMDC: Percent inhibition of human HepG2 cell line. Test compounds present at 10uM.).
Assay type: functional
`Cc1ccccc1C(=O)Nc1cccc(-c2nc3ncccn3c2C)c1` was tested, and the Inhibition was 0%. Work on `COc1ccc(CNC(=O)NC2CCN(c3ccnc(Nc4cc(OC)c(OC)c(OC)c4)n3)C2)cc1` (centres undefined) yielded an Inhibition of 0%. In the case of `CN1CCN(c2cccc(NC(=O)c3ccc(-c4ccc(C#N)cc4)cc3)c2)CC1`, the Inhibition is reported as 31%. Compound `Cc1cc(NC(=O)c2cccs2)ccc1OC1CCN(Cc2ccc(C#N)cc2)CC1.O=C(O)C(F)(F)F` has an Inhibition of 34%. Compound `CN1CCCC(COc2cc3c(cc2Br)CCN3C(=O)Nc2ccc(-c3ccncc3)c(Cl)c2)C1` (centres undefined) has an Inhibition of 99%. `COc1cc(Cn2ccc3c4c(N)nc(N)nc4ccc32)cc(OC)c1OC` was tested, and the Inhibition was 66%. Compound `COc1ccc2nccc([C@@H](O)CN3CCC(NCCOc4ccncc4)CC3)c2c1.O=C(O)C(=O)O` has an Inhibition of 11%. `Cn1nc(-c2ccc(NC(=O)Nc3ccc4ccccc4c3)c(F)c2)c2cnc(NCCN3CCOCC3)nc21.O=C(O)C(F)(F)F` was tested, and the Inhibition was 62%. For `Fc1ccc2[nH]c(-c3ccc(-c4ccc(CN5CCN(c6ccncc6)CC5)cc4)cc3)nc2c1.O=C(O)C(F)(F)F`, the Inhibition was 37%. With `Cc1ccc(CNC(=O)[C@H](CCCN)Nc2cc(C)nc(Nc3ccccc3)n2)cc1.O=C(O)C(F)(F)F` the Inhibition was 0%.
